According to paper PMC5540273 (PLoS ONE, 2017):
Where “and” joins values, the source holds several entries; their conditions need not be identical. Equal values may be shown once. Read-outs that look alike come from different tables or passages of the source.

How the values were obtained:
Conditions in all cases: concentration: 1 μM, replicates: in singlicate, n = 1
[1] = system: EPHA3
[2] = system: EPHA4
[3] = system: EPHA5
[4] = system: EPHA6
[5] = system: EPHA7
[6] = system: EPHA8
[7] = system: EPHB1
[8] = system: EPHB2
[9] = system: EPHB3
[10] = system: EPHB4
[11] = system: EPHB6
[12] = system: ERBB2
[13] = system: ERBB3
[14] = system: ERBB4
[15] = system: T1, ERK1
T1 construct: gene MAPK3

[16] = system: T2, ERK2
T2 construct: gene MAPK1

[17] = system: T3, ERK3
T3 construct: gene MAPK6

[18] = system: T4, ERK4
T4 construct: gene MAPK4

[19] = system: T5, ERK5
T5 construct: gene MAPK7

[20] = system: T6, ERK8
T6 construct: gene MAPK15
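Further: KINOMEscan kinase panel screen.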

O=c1cc(N2CCOCC2)nc2n(Cc3cccc(C(F)(F)F)c3)ccn12 [GSK2297543]
%Inh [1]: 0%
%Inh [2]: 6%
%Inh [3]: 0%
%Inh [4]: 0%
%Inh [5]: 0%
%Inh [6]: 2%
%Inh [7]: 24%
%Inh [8]: 0%
%Inh [9]: 3%
%Inh [10]: 7%
%Inh [11]: 0%
%Inh [12]: 16%
%Inh [13]: 0%
%Inh [14]: 5%
%Inh [15]: 0%
%Inh [16]: 0%
%Inh [17]: 0%
%Inh [18]: 12%
%Inh [19]: 0%
%Inh [20]: 0%

NS(=O)(=O)CCc1cccc(Nc2nccc(-c3c(-c4cccc(NC(=O)c5c(F)cccc5F)c4)nn4ccccc34)n2)c1 [GSK336735]
%Inh [1]: 30%
%Inh [2]: 45%
%Inh [3]: 0%
%Inh [4]: 48%
%Inh [5]: 8%
%Inh [6]: 60%
%Inh [7]: 26%
%Inh [8]: 18%
%Inh [9]: 0%
%Inh [10]: 11%
%Inh [11]: 97.1%
%Inh [12]: 98.7%
%Inh [13]: 94%
%Inh [14]: 100%
%Inh [15]: 7%
%Inh [16]: 0%
%Inh [17]: 0%
%Inh [18]: 10%
%Inh [19]: 45%
%Inh [20]: 0%

CC(C)(CN)c1nc(-c2ccc(Cl)c(O)c2)c(-c2ccncc2)[nH]1.O=C(O)C(F)(F)F [SB-477794]
%Inh ([1]; 1 µM): 50% and 61%
%Inh ([2]; 1 µM): 42% and 23%
%Inh ([3]; 1 µM): 0% and 2%
%Inh ([4]; 1 µM): 74% and 63%
%Inh ([5]; 1 µM): 35% and 20%
%Inh ([6]; 1 µM): 87% and 85%
%Inh ([7]; 1 µM): 45% and 20%
%Inh ([8]; 1 µM): 37% and 30%
%Inh ([9]; 1 µM): 35% and 14%
%Inh ([10]; 1 µM): 24% and 38%
%Inh ([11]; 1 µM): 2% and 28%
%Inh ([12]; 1 µM): 83% and 80%
%Inh ([13]; 1 µM): 42% and 45%
%Inh ([14]; 1 µM): 26% and 35%
%Inh ([15]; 1 µM): 0% and 11%
%Inh [16]: 0%
%Inh ([17]; 1 µM): 20% and 0%
%Inh ([18]; 1 µM): 13% and 20%
%Inh ([19]; 1 µM): 32% and 56%
%Inh [20]: 0%

Nc1nc(-c2ccc3c(N)n[nH]c3c2)cc(N2CCCC2)n1 [GSK2227430]
%Inh [1]: 3%
%Inh [2]: 5%
%Inh [3]: 0%
%Inh [4]: 6%
%Inh [5]: 0%
%Inh [6]: 6%
%Inh [7]: 0%
%Inh [8]: 0%
%Inh [9]: 13%
%Inh [10]: 10%
%Inh [11]: 19%
%Inh [12]: 0%
%Inh [13]: 0%
%Inh [14]: 8%
%Inh [15]: 0%
%Inh [16]: 0%
%Inh [17]: 0%
%Inh [18]: 24%
%Inh [19]: 0%
%Inh [20]: 0%

Cc1cn2c(=O)cc(N3CCOCC3)nc2n1Cc1cccc(Cl)c1Cl [GSK2334006]
%Inh [1]: 0%
%Inh [2]: 19%
%Inh [3]: 0%
%Inh [4]: 10%
%Inh [5]: 7%
%Inh [6]: 21%
%Inh [7]: 16%
%Inh [8]: 7%
%Inh [9]: 17%
%Inh [10]: 19%
%Inh [11]: 0%
%Inh [12]: 20%
%Inh [13]: 0%
%Inh [14]: 33%
%Inh [15]: 0%
%Inh [16]: 13%
%Inh [17]: 21%
%Inh [18]: 0%
%Inh [19]: 0%
%Inh [20]: 24%

c1ccc(-c2cc(-c3c[nH]nc3-c3ccccn3)ccn2)cc1 [GW576604]
%Inh [1]: 15%
%Inh [2]: 0%
%Inh [3]: 0%
%Inh [4]: 0%
%Inh [5]: 0%
%Inh [6]: 0%
%Inh [7]: 20%
%Inh [8]: 0%
%Inh [9]: 0%
%Inh [10]: 7%
%Inh [11]: 0%
%Inh [12]: 0%
%Inh [13]: 16%
%Inh [14]: 52%
%Inh [15]: 8%
%Inh [16]: 0%
%Inh [17]: 0%
%Inh [18]: 3%
%Inh [19]: 0%
%Inh [20]: 0%

CN1c2ccc(NCc3ccc(F)cc3)cc2-c2c(cnn2C)S1(=O)=O
%Inh [1]: 0%
%Inh [2]: 0%
%Inh [3]: 0%
%Inh [4]: 0%
%Inh [5]: 0%
%Inh [6]: 0%
%Inh [7]: 0%
%Inh [8]: 0%
%Inh [9]: 6%
%Inh [10]: 0%
%Inh [11]: 0%
%Inh [12]: 7%
%Inh [13]: 27%
%Inh [14]: 0%
%Inh [15]: 0%
%Inh [16]: 0%
%Inh [17]: 0%
%Inh [18]: 0%
%Inh [19]: 3%
%Inh [20]: 22%

Cl.Cl.Cl.Fc1ccc(-c2ncn(C3CCNCC3)c2-c2ccnc(Nc3ccccc3)n2)cc1 [SB-238039]
%Inh ([1]; 1 µM): 34% and 25%
%Inh ([2]; 1 µM): 8% and 0%
%Inh ([3]; 1 µM): 7% and 10%
%Inh ([4]; 1 µM): 18% and 0%
%Inh [5]: 0%
%Inh [6]: 10%
%Inh ([7]; 1 µM): 31% and 0%
%Inh ([8]; 1 µM): 25% and 0%
%Inh [9]: 0%
%Inh [10]: 0%
%Inh ([11]; 1 µM): 3% and 0%
%Inh ([12]; 1 µM): 92% and 79%
%Inh ([13]; 1 µM): 67% and 7%
%Inh ([14]; 1 µM): 47% and 46%
%Inh ([15]; 1 µM): 60% and 11%
%Inh ([16]; 1 µM): 37% and 26%
%Inh ([17]; 1 µM): 0% and 18%
%Inh [18]: 0%
%Inh ([19]; 1 µM): 46% and 0%
%Inh ([20]; 1 µM): 0% and 10%

[2H]C([2H])(c1cccc(C(F)(F)F)c1C)n1ccn2c(=O)nc(N3CCOCC3)cc12 [GSK2336394]
%Inh [1]: 0%
%Inh [2]: 1%
%Inh [3]: 0%
%Inh [4]: 0%
%Inh [5]: 11%
%Inh [6]: 19%
%Inh [7]: 20%
%Inh [8]: 0%
%Inh [9]: 7%
%Inh [10]: 8%
%Inh [11]: 11%
%Inh [12]: 20%
%Inh [13]: 0%
%Inh [14]: 24%
%Inh [15]: 0%
%Inh [16]: 0%
%Inh [17]: 0%
%Inh [18]: 0%
%Inh [19]: 0%
%Inh [20]: 0%
